From PubChem BioAssay
Rows were chosen to be rich in hits. Some 10% of all compounds tested hit in one or more screens of this group.
HP1b chromo inh – HTS for Inhibitors of HP1-beta Chromodomain Interactions with Methylated Histone Tails | actives 0.56% (n = 390,000) | Potency, µM (doses to about 114 µM), actives largely listed as inhibitors | Chromobox protein homolog 1 (Homo sapiens), P83916 | AlphaScreen HP1-beta / biotin-H3K9me3 peptide binding | AID 540317, 2011; note: nearly all actives have a fitted effect of over 70% in size
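HP1-beta protein (50 nM final) preincubated 30 min at room temperature with biotinylated H3(1-18)K9me3 peptide (50 nM) in PBS pH 7.4, 0.01% Tween-20, then compound added for 30 min. AlphaScreen streptavidin donor/nickel chelate acceptor beads (10 ug/mL final), 30 min dark, luminescence read.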
G9a inh – qHTS Assay for Inhibitors of Histone Lysine Methyltransferase G9a; Potency, µM (titrated, usually from 102 µM), actives largely listed as inhibitors; AID 504332, 2011; G9a H3K9 monomethylation, AlphaScreen, 2 h; actives 8.8% (n = 350,000); Histone-lysine N-methyltransferase EHMT2 (Homo sapiens), Q96KQ7; note: nearly all actives have a fitted effect of over 75% in size
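Enzyme 20 nM + cpd, 15 min RT; add b-H3K9 pep 500 nM / SAM 20 uM; 2 h RT; anti-H3K9me1 Ab 0.5 ug/mL + SA donor / anti-rabbit acceptor beads 20 ug/mL each, 10 min; AlphaScreen read.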
BAZ2B inh – qHTS Assay for Inhibitors of BAZ2B | Bromodomain adjacent to zinc finger domain protein 2B (Homo sapiens), Q9UIF8 | AlphaScreen BAZ2B-H3K14Ac peptide displacement | Potency, µM (top dose mostly 114 µM), actives largely listed as inhibitors | actives 4.4% (n = 360,000); note: nearly all actives have a fitted effect of over 60% in size
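Protein-peptide AlphaScreen: BAZ2B 50 nM, b-H3K14Ac 50 nM, 1x PBS pH 7.4 + 0.01% Tween-20. Preincubation 30 min RT; cpd 30 min RT (top 110 uM); beads 20 min RT, light-protected.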
GLS inh – qHTS for Inhibitors of Glutaminase (GLS). AID 624170, 2012. actives 0.21% (n = 410,000). Glutaminase kidney isoform, mitochondrial (Homo sapiens), O94925. GLS enzymatic activity, qHTS titration. Potency, µM (highest dose often 45.5 µM), hits mostly inhibitors
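Glutamate formation by hKGA was monitored fluorometrically using coupled glutamate oxidase, HRP and Amplex Red. Substrate was added as 1 mM L-glutamine solution; incubation was 30 min at RT after an initial read.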
JMJD2A Tudor inh – qHTS Assay for Inhibitors of JMJD2A-Tudor Domain; Lysine-specific demethylase 4A (Homo sapiens), O75164; AlphaScreen JMJD2A-Tudor / H3K4me3 peptide binding; Potency, µM (titrated, usually from 114 µM), actives largely listed as inhibitors; actives 4.4% (n = 390,000); AID 504339, 2011; note: nearly all actives have a fitted effect of over 50% in size
Large screens that a line does not name were inactive. Calls come from the whole dose curve; as a rule, active = well fitted curve in the direction sought with a large enough effect; inconclusive = small, poorly fitted or top-dose-only effect, or another doubt; inactive = no such curve, though single readings can be large; an effect the other way counts as inactive or inconclusive.

CCOc1ccc(C(=O)C[n+]2ccc(C(=O)NCCO)cc2)cc1	GLS inh inconclusive
NC(N)=NS(=O)(=O)c1ccc(N=C2C(=O)Nc3ccccc32)cc1	none
COc1ccccc1NC(=O)CSc1nnc2ccc(-c3cccnc3)nn12	G9a inh 40µM, BAZ2B inh 71µM
O=C(C[n+]1ccccc1)N/N=C/c1ccc(Cl)c(Cl)c1	BAZ2B inh 50.1µM, JMJD2A Tudor inh 22.4µM
COC(=O)c1c(-c2ccccc2Cl)noc1-c1cnc(N)nc1C(F)(F)F	none
O=C(c1ccco1)N1CCN(CC2CC3C=CC2C3)CC1 (stereo not given)	G9a inh inconclusive, BAZ2B inh 50.1µM, JMJD2A Tudor inh 1.41µM
CCCCOc1ccc(NC(=O)CN2CCN(CC)CC2)cc1	HP1b chromo inh inconclusive, G9a inh 11.2µM, BAZ2B inh 56.2µM, JMJD2A Tudor inh 0.794µM
Cc1nc(NS(=O)(=O)c2ccccc2)sc1NC(=O)Nc1ccc(Cl)cc1	BAZ2B inh 50µM, JMJD2A Tudor inh inconclusive
Cc1ccc(C)c(NC(=S)/C(=C(\[O-])c2ccc(Cl)s2)[n+]2ccccc2)c1	G9a inh inconclusive, BAZ2B inh 35µM, JMJD2A Tudor inh inconclusive
O=C(C[n+]1ccc(C(=O)N/N=C/c2ccc(Br)cc2)cc1)c1ccccc1	G9a inh 7.9µM
N#Cc1ccsc1NC(=O)CN1CCN(c2ccccc2)CC1	none
COc1ccc(C(=O)/C=C/c2ccc(O)cc2)c2c1CC(O)C(C)(C)O2 (stereo not given)	JMJD2A Tudor inh inconclusive (no result: G9a inh, BAZ2B inh)
Cc1ccccc1NS(=O)(=O)c1ccc2[nH]c3c(c2c1)CCCCC3	G9a inh inconclusive, JMJD2A Tudor inh 45µM
Cc1ccc2c(c1)sc(-c1ccc(N(C)C)cc1)[n+]2C	G9a inh 50µM
CC(=O)Nc1cccc(C)c1	none
COc1cc(/C=N/NC(=O)c2cccc(S(=O)(=O)N3CCCC3)c2)cc(OC)c1O	G9a inh 14.1µM
Cc1ccc(C(=O)OCCc2sc[n+](Cc3ccccc3)c2C)cc1	none
CCc1c(C)[nH]c2c(C)cccc2c1=O	none
CC1CCN(CCCOc2ccc(Br)cc2Cl)CC1	HP1b chromo inh inconclusive, G9a inh 15.8µM, BAZ2B inh 56.2µM, JMJD2A Tudor inh 3.98µM
Cc1cccc(OCC(=O)O/N=C(\N)Cc2ccc([N+](=O)[O-])cc2)c1	G9a inh 35µM
O=C(Cc1cccc(C(F)(F)F)c1)Nc1cccc(S(=O)(=O)N2CCCC2)c1	none
COCCNC(=S)N/N=C/c1ccccc1C(=O)O	G9a inh 8.9µM, BAZ2B inh inconclusive, JMJD2A Tudor inh inconclusive
COc1ccc(S(=O)(=O)/N=C2/NC(=O)/C(=C\c3ccco3)S2)cc1	G9a inh 8.9µM, BAZ2B inh inconclusive
CCOC(=O)N1CCC(=NNc2ccc(S(=O)(=O)N3CCOCC3)cc2[N+](=O)[O-])CC1	HP1b chromo inh inconclusive
COC(=O)c1nn(-c2ccc(OC)cc2)c(=O)cc1Sc1ccc(C)cc1	none
O=C(NC1CCCc2ccccc21)c1ccccc1 (stereo not given)	none
CC(Sc1nc2ccccc2c(=O)n1C)C(=O)N(C)C1CCCCC1 (stereo not given)	none
CCOC(=O)C1CCCN(CC(O)COC(c2ccccc2)c2ccccc2)C1 (stereo not given)	none
O=C(c1ccco1)N1CCN(C(=O)c2ccco2)CC1	none (no result: HP1b chromo inh, G9a inh, BAZ2B inh, JMJD2A Tudor inh)
Cc1ccc(NC(=O)CCC(=O)OCC(=O)c2ccc(Oc3ccc([N+](=O)[O-])cc3)cc2)cc1C	none
O=C(OCc1ccccc1)c1ccc(NCc2cc(O)ccc2O)cc1	HP1b chromo inh inconclusive, GLS inh inconclusive, JMJD2A Tudor inh 25.1µM (no result: G9a inh, BAZ2B inh)
CCOc1ccc(-c2cn(-c3ccccc3OC)c(=S)[nH]2)cc1	G9a inh inconclusive
CCOC(=O)c1ccc(NS(=O)(=O)c2ccc3[nH]c(=O)[nH]c3c2)cc1	G9a inh 11µM
Cc1ccc2nc(SCC(=O)Nc3ccc(F)c([N+](=O)[O-])c3)[nH]c2c1	G9a inh inconclusive, BAZ2B inh inconclusive
CCN(CC)c1ccc(S(=O)(=O)N2CCOCC2)cc1NC(=O)CSc1nncs1	G9a inh 35µM
Cc1cccc(NC(=O)/C(=C\c2ccco2)NC(=O)c2cccs2)c1	HP1b chromo inh inconclusive, G9a inh 31.6µM, JMJD2A Tudor inh 89.1µM
CC(C)(C)OC(=O)N1CCC[C@H]1C(=O)NCc1ccc(Cl)cc1Cl	JMJD2A Tudor inh 45µM
COc1ccc(O)c(-c2c(-c3ccc(Cl)cc3)n[nH]c2C)c1	G9a inh 25.1µM, BAZ2B inh inconclusive, JMJD2A Tudor inh inconclusive
COc1ccccc1N1CCN(CCCNc2c(C)c(=O)n(C)c(=O)n2C)CC1	none (no result: BAZ2B inh)
COCCn1c(SCC(=O)NC2CCCCC2)nc2c(c1=O)SCC2	none
O=C(Nc1ncccc1O)c1ccc(NS(=O)(=O)c2ccc3[nH]c(=O)[nH]c3c2)cc1	G9a inh 71µM, BAZ2B inh 79µM
Cn1c(SCC(=O)c2ccc3c(c2)OCCO3)nnc1C(F)(F)F	G9a inh 56µM
COc1cc(/C=C/c2cc[n+](C)cc2)ccc1OCC(=O)Nc1ccccc1	G9a inh 13µM
Cc1ccc(S(=O)(=O)CCC(=O)OCC(=O)N2CCN(S(=O)(=O)c3ccccc3)CC2)cc1	G9a inh 50µM
CN(c1ccccc1)c1nc(N)c([N+](=O)[O-])c(N2CCCCC2)n1	G9a inh inconclusive, BAZ2B inh inconclusive, JMJD2A Tudor inh inconclusive
Cc1cccc(N2C(=O)CC(Sc3nnc(C)s3)C2=O)c1 (stereo not given)	G9a inh 10µM
Cc1cc(NC(=O)c2cncc(Br)c2)n(-c2ccccn2)n1	BAZ2B inh 50µM
CCn1ccnc1CN(C)Cc1cn(C)nc1-c1ccccc1F	G9a inh inconclusive, BAZ2B inh inconclusive
O=C(NNc1cc(Cl)ccc1Cl)c1cccs1	G9a inh 56.2µM, GLS inh 12.6µM
CCC(=O)Nc1nc(C)cc(SCC(=O)OC)n1	none
CCOC(=O)COc1cc2c(C(=O)OCC)c(C)oc2cc1Br	none
CC1CC(C)(C)N(C(=O)CN2C(=O)c3ccccc3C2=O)c2ccccc21 (stereo not given)	none
Cc1ccc(N=N/C(=C\O)C(=O)c2ccncc2)cc1	G9a inh inconclusive, BAZ2B inh 45µM, JMJD2A Tudor inh inconclusive
CCN(c1ccccc1)S(=O)(=O)c1ccc(C(=O)Nc2cc(C)ccn2)cc1	none
C[C@@H]1CCC2[C@@H](C)[C@@H](O)O[C@@H]3O[C@@]4(C)CC[C@@H]1[C@@]23OO4 (stereo not given in full)	none (no result: HP1b chromo inh, BAZ2B inh, JMJD2A Tudor inh)
